# Calls of active or inactive are those of the source. The call rests on the fitted dose curve; in most records, active means well fitted curve in the direction sought with a large enough effect; inconclusive means small, poorly fitted or top-dose-only effect, or effect the other way, or another doubt; inactive means no such curve, though single readings can be large or run the other way.
# Molecular target: Beta-2 adrenergic receptor (Homo sapiens) (UniProt P07550)
# Assay: qHTS validation assay of beta-arrestin-biased ligands of beta2-adrenergic receptor (AID 485366); further: 0% is about no effect
# Conditions: cell-based beta-arrestin recruitment to ADRB2, qHTS; series mostly up to 46.1 µM; activation: at the top concentration
# Excerpt: NIH Molecular Libraries Probe Production Network [MLPCN]
# NIH Chemical Genomics Center [NCGC]
# PI: Bryan Roth and Bob Lefkowitz
# The concept of biased agonism is an emerging concept of molecular pharmacology which proposes that seven transmembrane receptors (7TMRs) or G protein-coupled receptors (GPCRs), exist in multiple signaling conformations and complexes and that ligands (either agonists or antagonists) can induce signaling biased responses for distinct signal transduction cascades.
# Furthermore, accumulating evidence over the last decade has drawn attention to a novel function of beta-arrestins as signal transducers that scaffold various signaling molecules upon activation of 7TMRs. […] This beta-arrestin-biased signaling presumably leads to distinct physiological outcomes from those by G protein activation.
# Additionally, the active receptor conformations which […] on this beta-arrestin signaling are likely different from those activating G protein signaling
# The goal of this screening project will be to discover and optimize novel beta-arrestin-biased ligands for beta2-AR signaling. A luminescent cell-based assay for beta2-AR-mediated agonism, known as the Tango assay, has been validated in which ligand binding of a recombinant beta2-AR and subsequent recruitment of a recombinant beta-arrestin lead to the release of the transcriptional activator tTA, which upregulates transcription of a tTA-responsive luciferase gene. […] Compounds were screened as a concentration-titration series that ranged from 46 microM to 0.6 nM.
# NCGC Assay Protocol Summary:
# Tango cells were dispensed into white, solid, tissue-culture-treated 1536-well plates at 1500 cells/well in DMEM, containing 1% fetal bovine serum (FBS). Then, 23 nL of compounds or DMSO were delivered to each well using a pin tool. Plates were incubated at 37 degrees C, 5% CO2 for 18 hr. Then 2.5 uL luminescent substrate mix (in-house prepared: 150 mM Tris-Cl, pH 7.6, 3 mM MgCl2, 1% Triton X-100, 5 mM DTT, 0.5 mM CoA, 0.15 mM ATP, 0.44 mM D-luciferin, final concentrations) was added to each well. Plates were then incubated for 15 minutes at room temperature, and subsequently measured on a ViewLux plate reader for luminescent signal using a clear filter with a 10 second exposure and 2x binning. The %Activity was determined from the corrected luminescence values.
# Concentration-response curves were fitted to the signals arising from the resulting luminescence. The concentration-effect curves were then classified based on curve quality (r2), response magnitude and degree of measured activity, and compounds were subsequently categorized based on their curve class.
# Keywords: biased agonism, beta2-AR, beta-arrestin, GPCR, 7TMR, Tango, luminescence, MLSMR, MLPCN, NIH Roadmap, qHTS, NCGC
# Chain of Beta-2 adrenergic receptor (Homo sapiens) (P07550 whole entry, looked up): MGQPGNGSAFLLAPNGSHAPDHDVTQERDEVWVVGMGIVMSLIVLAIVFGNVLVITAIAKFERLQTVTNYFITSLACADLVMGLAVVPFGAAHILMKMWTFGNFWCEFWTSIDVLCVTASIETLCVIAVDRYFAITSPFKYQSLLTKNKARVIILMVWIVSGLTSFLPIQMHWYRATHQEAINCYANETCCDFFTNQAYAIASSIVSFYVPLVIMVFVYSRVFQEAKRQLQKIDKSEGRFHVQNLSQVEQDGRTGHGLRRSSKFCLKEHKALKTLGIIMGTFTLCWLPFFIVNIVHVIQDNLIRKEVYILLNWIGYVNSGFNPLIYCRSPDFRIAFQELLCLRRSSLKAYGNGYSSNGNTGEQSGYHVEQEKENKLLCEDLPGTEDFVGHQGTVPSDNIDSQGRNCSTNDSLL
Structure (SMILES),activation,outcome
CNCCc1ccc(O)c(O)c1,8.94% (inactive),–
NCc1cc(=O)[nH]o1,-0.0392% (inactive),–
NC(CP(=O)(O)O)C(=O)O (stereo not given),0.0146% (inactive),–
COc1cc(C(O)CN)ccc1O (stereo not given),0.0773% (inactive),–
CC(C)NC(C)Cc1ccc(I)cc1 (stereo not given),1.39% (inactive),–
Cc1nccc2c1[nH]c1ccccc12,0.0319% (inactive),–
CC[C@@H](C(N)=O)N1CCCC1=O,-1.48% (inactive),–
CC(=O)NCCc1c[nH]c2ccccc12,3.23% (inactive),–
CCCN(CCC)[C@@H]1CCc2ccc(O)cc2C1,-0.0958% (inactive),–
O=C(O)Cc1cnc[nH]1,0.185% (inactive),–
COc1ccc2c(c[n+](C)c3c4cc5c(cc4ccc23)OCO5)c1OC,-0.644% (inactive),–
C[C@@H](N)Cc1cnc[nH]1,1.89% (inactive),–
Cn1cnc(CCN)c1,-1.09% (inactive),–
Clc1cnc(Oc2ccc(Oc3ncc(Cl)cc3Cl)cc2)c(Cl)c1,-0.0512% (inactive),–
NC1CCc2cc(O)c(O)cc2C1 (stereo not given),0.276% (inactive),–
C[C@]12CCC3C(CC[C@H]4C[C@H](O)CC[C@]34C)C1CC[C@@H]2C(=O)CO (stereo not given in full),-0.153% (inactive),–
NC(N)=NOCCC(N)C(=O)O (stereo not given),0.231% (inactive),–
CNCCc1c[nH]c2ccc(O)cc12,2.28% (inactive),–
C/C=C(/C)C(=O)O[C@H]1C(C)=C2[C@H]([C@@H]1OC(=O)CCCCCCC)[C@@](C)(OC(C)=O)C[C@H](OC(=O)CCC)[C@@]1(O)[C@H]2OC(=O)[C@@]1(C)O,-1.55% (inactive),–
Oc1ccc2c3c1O[C@H]1c4[nH]c5c(c4C[C@@]4(O)[C@@H](C2)N(CC2CC2)CC[C@]314)C[C@@]1(O)[C@H]2Cc3ccc(O)c4c3[C@@]1(CCN2CC1CC1)[C@H]5O4,1.04% (inactive),–

Structure (SMILES),activation,outcome
CCCN1CCC[C@H](c2cccc(O)c2)C1,-0.37% (inactive),–
S=C(NC1CCCCC1)N1CCC(c2cnc[nH]2)CC1,0.0973% (inactive),–
NCCc1c[nH]c2ccc(O)cc12,-0.136% (inactive),–
C[C@]12N[C@H](Cc3ccccc31)c1ccccc12,-0.428% (inactive),–
C[N+]1(C)C2CCC1CC(OC(=O)C(CO)c1ccccc1)C2 (stereo not given),–,inactive
O=C(O)CC[N+](=O)[O-],1.48% (inactive),–
CCCCc1ccc(C(=O)O)nc1,-0.211% (inactive),–
CC1=NN=C(c2ccc(N)cc2)c2cc3c(cc2C1)OCO3,1.32% (inactive),–
NCCc1c[nH]c2ccccc12,2.79% (inactive),–
Cc1c(C(=O)c2cccc3ccccc23)c2cccc3c2n1[C@H](CN1CCOCC1)CO3,9.86% (inactive),–
c1ccc2sc(C3(N4CCCCC4)CCCCC3)cc2c1,-0.329% (inactive),–
CCCN1CCO[C@@H]2c3cc(O)ccc3OC[C@H]21,–,inactive
C#CCOC(=O)C1=CCCN(C)C1,2.51% (inactive),–
NC(=O)CN1CC(O)CC1=O (stereo not given),1.88% (inactive),–
CN1C2CCC1CC(OC(=O)c1cc(Cl)cc(Cl)c1)C2 (stereo not given),-0.271% (inactive),–
C=CCN1CC[C@]23CCCCC2[C@H]1Cc1ccc(O)cc13 (stereo not given in full),-0.646% (inactive),–
O=C(O)[C@@H]1CCN1,-0.389% (inactive),–
CC(C)Oc1cccnc1N(C)C1CCN(Cc2ccccc2)CC1,0.41% (inactive),–
c1ccc(CCCN2CCN(CCOC(c3ccccc3)c3ccccc3)CC2)cc1,-0.0222% (inactive),–
CC[C@@]1(O)C(=O)OCc2c1cc1n(c2=O)Cc2cc3ccccc3nc2-1,1.58% (inactive),–

# Reference: PubChem BioAssay (NCATS)
